Compound activity deposited in PubChem by National Center for Advancing Translational Sciences (NCATS).
TDP1 cell noCPT = qHTS for Inhibitors of human tyrosyl-DNA phosphodiesterase 1 (TDP1): qHTS in cells in absence of CPT | hit rate 15% among 420,000 | Potency, µM (top dose mostly 46.2 µM), for the others: top-dose activity change, negative = growth inhibition, usual class: inhibitors | DT40 Tdp1-/- hTDP1 cells, no CPT, ATP luminescence, 48 h; note: nearly all actives have a fitted effect of over 55% in size
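Camptothecin absent (DMSO only). Human TDP1-complemented DT40 knockout cells, 400 cells/well, 37 °C for minimum 48 hr; ATP measured via CellTiter-Glo, 30 min dark incubation, luminescence.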
TDP1 cell CPT = DT40-hTDP1 cell growth loss with CPT; chicken DT40 Tdp1-/-;hTDP1 cells + 20 nM CPT, ATP luminescence, 48 h; Potency, µM (highest dose often 46.2 µM), for the others: top-dose activity change, negative = growth inhibition, actives largely listed as inhibitors; hit rate 12% among 420,000; AID 686979; note: nearly all actives have a fitted effect of over 55% in size
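Chicken DT40 Tdp1-/- cells stably complemented with human TDP1 were seeded at 400 cells/well in medium containing 20 nM camptothecin, exposed to pin-transferred compounds, and grown at 37 °C for at least 48 hr. Viability was read as ATP luminescence.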
HT1080NT lethal = kills 2HG-producing HT-1080-NT fibrosarcoma cells; HT-1080-NT fibrosarcoma viability, CellTiter-Glo ATP luminescence, 48 h; hit rate 1.6% among 360,000; Potency, µM (series often up to 46.1 µM), without a hit: at the highest dose activity, negative = less viability, most hits filed as cytotoxic;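 note: NT is the 2HG producing partner of a matched IDH1 knockdown line; 0% = DMSO-treated cells and -100% = media-only wells without cells; nearly all actives have a fitted effect of over 55% in size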
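A 48-hour cytotoxicity screen used HT-1080-NT cells plated 2 hours before compound delivery. ATP-based CellTiter-Glo luminescence measured viability, normalized to DMSO and no-cell controls.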
HT1080 IDH1KD tx = toxicity to HT-1080 IDH1 knockdown cells (counter line); HT-1080 IDH1 knockdown viability, ATP luminescence, 48 h; Potency, µM (series often up to 46.1 µM), without a hit: at the top dose activity, negative = toxicity, actives largely listed as cytotoxic; hit rate 2% among 360,000;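 note: 0% = DMSO wells and -100% = cell-free medium wells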
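CellTiter-Glo luminescence after 48 h compound exposure at 37 degrees C of IDH1-knockdown HT-1080 cells in 5% FBS RPMI. %Activity scaled between DMSO wells and cell-free media wells, with curves fitted and assigned curve classes.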
KB-3-1 tox = KB-3-1 parental cell cytotoxicity | Potency, µM (highest dose often 46.1 µM), hits mostly cytotoxic | hit rate 1.4% among 400,000 | KB-3-1 viability, CellTiter-Glo ATP luminescence, 72 h; note: nearly all actives have a fitted effect of over 60% in size
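Parental KB-3-1 viability, qHTS format: 72 h compound exposure, 37 °C; CellTiter-Glo; media-only wells and DMSO plates as controls; concentration-effect fits on corrected data.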
KB-V1 MDR tox = KB-V1 MDR subline cytotoxicity; hit rate 3.4% among 400,000; Potency, µM (titrated, usually from 46.1 µM), actives largely listed as cytotoxic; AID 1347076; KB-V1 MDR cells viability, CellTiter-Glo, 72 h; note: nearly all actives have a fitted effect of over 60% in size
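Cells of the MDR subline KB-V1 are plated, dosed with compound at multiple concentrations, and incubated 72 h at 37 degrees C; CellTiter-Glo is then added and luminescence read after 10 min.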
Active calls of the source: *; i = inactive; ? = inconclusive; · = not tested or not shown; [ ] = dose if it differs, or a comment. In the library only some 19% were active in any assay of this set; here they are far more common. Calls come from the whole dose curve; as a rule, active = well fitted curve in the direction sought with a large enough effect; inconclusive = small, poorly fitted or top-dose-only effect, or another doubt; inactive = no such curve, though single readings can be large; an effect the other way counts as inactive or inconclusive. Unless noted, % is set by controls: 0 for no effect and ±100 for the full control effect; potency is the fitted concentration of half-maximal effect.

SMILES | TDP1 cell noCPT | TDP1 cell CPT | HT1080NT lethal | HT1080 IDH1KD tx | KB-3-1 tox | KB-V1 MDR tox
COc1ccc(CNC(=O)COC(=O)c2ccco2)cc1 | -1% | 40% | 21% | 16% | i | i
Cc1noc(C)c1NC(=O)N(C)C[C@H]1Oc2ccc(NC(=O)C3CC3)cc2C(=O)N([C@H](C)CO)C[C@@H]1C | ? | ? | 14% | 7% | i | i
COc1ccccc1-c1coc2cc(OC(=O)N3CCOCC3)ccc2c1=O | ? | -18% | -6% | -24% | i | i
CCOC(=O)c1c(C)nc2c(C#N)cnn2c1C | -21% | -14% | 2% | 11% | i | i
O=C(Nc1ccccc1N1CCCC1)c1cccc(-c2cc3ccccc3oc2=O)c1 | 21µM* | ? | -19% | -11% | i | 3.7µM*
Cc1csc(N2CCCC2c2nc3cc(Cl)c(N4CCCCC4)cc3n2CCOCCO)n1 (stereo not given) | 6% | ? | 2% | 4% | i | i
FC(F)(F)c1cccc(-n2cc(-c3ccccc3)[nH]c2=S)c1 | ? | ? | -4% | -4% | i | i
CCOC(=O)N1CCN(C(=O)CCSc2ccc(Cl)cc2)CC1 | -30% | -13% | 7% | 9% | i | 23µM*
Oc1ccc2sc(-c3ccccc3O)c(-c3ccc(OCCN4CCCCC4)cc3)c2c1 | ? | 21µM* | ? | 16µM* | ? | i
COc1cccc(CNC(=O)c2cc3c(C)nc4ccccc4c3o2)c1 | 18µM* | 23µM* | 0% | -16% | ? | ?
O=[N+]([O-])c1ccc(NC(=S)NCCc2ccc(Cl)cc2)cc1 | 5.2µM* | 2.3µM* | ? | ? | ? | 16µM*
CCC(C)NC(=O)C1CCN(C(=O)c2cc3sccc3n2Cc2ccc(Cl)cc2)CC1 (stereo not given) | 2.1µM* | 3.7µM* | · | · | · | ·
CC(C)CS(=O)(=O)c1oc(-c2ccc(F)cc2)nc1S(=O)(=O)c1ccccc1 | 0.46µM* | 0.41µM* | · | · | · | ·
COCCNC(=S)N(CCc1c(C)[nH]c2ccc(C)cc12)Cc1cc(OC)c(OC)c(OC)c1 | ? | 18µM* | -12% | 0% | i | i
COc1ccccc1/C=C/c1onc(C)c1S(=O)(=O)N1CCC(C(=O)NC2CCCCCC2)CC1 | -6% | ? | 4% | 17% | i | i
Cc1ccc(N2CCN(Cc3nnc(-c4ccc5c(c4)OCO5)o3)CC2)c(C)c1 | 23µM* | ? | · | · | i | i
COc1c(C)cc(S(=O)(=O)Nc2cccc(-c3ccc(N4CCOCC4)nn3)c2)c(C)c1C | ? | 23µM* | · | · | 21µM* | i
CC(C)COC(=O)N1CCCCC1c1cc(C(=O)NCc2ccccc2)no1 (stereo not given) | ? | 18µM* | 6% | 1% | i | i
O=C(c1ccc(Cl)s1)N1CCN(c2nc3ccccc3s2)CC1 | 16µM* | ? | -22% | -5% | i | ?
Cc1c(CCOC(=O)c2cc([N+](=O)[O-])cc([N+](=O)[O-])c2)sc[n+]1CCCCS(=O)(=O)[O-] | 5% | 0% | 5% | 0% | i | i
COc1ccc(-n2cccc2C=O)cc1 | -25% | ? | 9% | 7% | i | ?
COc1ccc(Cl)cc1-c1cc2c(c(OC)c1)OCCN(Cc1cccn1-c1nccs1)C2 | 0% | 0%[9.04 µM] | · | · | · | ·
O=S1(=O)CCN(CCc2ccccc2)CC1 | 7% | 2% | 8% | 9% | i | i
CCOc1ccccc1N(CC(=O)NCCSc1ccccc1)S(=O)(=O)c1ccccc1 | 10µM* | ? | · | · | i | ?
COC(=O)c1c(NC(NC(=O)C(C)(C)C)C(Cl)(Cl)Cl)sc2c1CCC2 (stereo not given) | ? | ? | ? | ? | i | i
